Publication PMC7862700, “An all-to-all approach to the identification of sequence-specific readers for epigenetic DNA modifications on cytosine”

Legend:
Experiment in all cases: DAPPL (digital affinity profiling via proximity ligation, sequencing); 10 mM Tris-HCl pH 7.5, 50 mM NaCl, 1 mM DTT, 4% glycerol, room temperature, 30 min; GST-TFs on glutathione beads, 16-mer random dsDNA library, 0.1% formaldehyde crosslink after washing; high values mean tight binding
FLI1 = molecular target: T1, FLI1 (Homo sapiens, UniProt Q01543 1-452); settings: protein: recombinant; tags: N-terminal GST; dsDNA, one strand shown
T1 sequence: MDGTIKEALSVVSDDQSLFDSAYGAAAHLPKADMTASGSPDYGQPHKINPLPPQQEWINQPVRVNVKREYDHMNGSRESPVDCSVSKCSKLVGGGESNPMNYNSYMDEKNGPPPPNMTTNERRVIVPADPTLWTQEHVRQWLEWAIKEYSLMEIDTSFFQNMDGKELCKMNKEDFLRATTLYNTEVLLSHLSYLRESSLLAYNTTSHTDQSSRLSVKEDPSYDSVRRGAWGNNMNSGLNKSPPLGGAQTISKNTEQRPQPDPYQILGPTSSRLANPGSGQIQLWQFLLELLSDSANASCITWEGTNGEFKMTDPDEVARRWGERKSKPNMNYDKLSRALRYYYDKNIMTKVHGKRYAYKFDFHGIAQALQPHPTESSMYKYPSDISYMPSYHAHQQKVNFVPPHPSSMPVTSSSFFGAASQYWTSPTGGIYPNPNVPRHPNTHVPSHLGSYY
In short: (§1)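 In yeast, human transcription factors were expressed with a GST fusion, then pulled down on glutathione beads and given DNA barcodes. Pooled with a tag-only sample, they were exposed to 200 nmole of a 16-mer random double-stranded DNA library (Tris/NaCl/DTT/glycerol buffer, room temperature, 30 min), washed, crosslinked with 0.1% formaldehyde, proximity-ligated using BsaI/T4 ligase for 1 h at 37 °C, PCR-amplified and read on an Illumina NextSeq500. Each hexamer's frequency of reads for a factor, divided by the matching frequency for the tag-only sample, gives the binding signal.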

ELK1 = molecular target: T2, ELK1 (Homo sapiens, UniProt P19419 1-428); settings: protein: recombinant; tags: N-terminal GST; dsDNA, one strand shown
T2 sequence: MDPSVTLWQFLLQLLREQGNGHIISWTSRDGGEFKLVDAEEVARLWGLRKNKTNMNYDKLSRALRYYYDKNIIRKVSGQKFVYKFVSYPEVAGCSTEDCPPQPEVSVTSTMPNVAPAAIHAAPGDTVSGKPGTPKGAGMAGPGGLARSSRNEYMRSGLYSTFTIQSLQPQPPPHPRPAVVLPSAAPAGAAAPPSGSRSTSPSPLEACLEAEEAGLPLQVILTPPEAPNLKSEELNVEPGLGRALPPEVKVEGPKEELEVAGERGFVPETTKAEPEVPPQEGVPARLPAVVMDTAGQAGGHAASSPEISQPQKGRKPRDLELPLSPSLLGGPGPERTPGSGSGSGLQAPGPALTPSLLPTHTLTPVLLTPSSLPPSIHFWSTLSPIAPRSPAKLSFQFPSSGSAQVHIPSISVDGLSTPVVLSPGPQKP
In short: as §1

GABPA = molecular target: T3, GABPA (Homo sapiens, UniProt Q06546 1-454); settings: protein: recombinant; tags: N-terminal GST; dsDNA, one strand shown
T3 sequence: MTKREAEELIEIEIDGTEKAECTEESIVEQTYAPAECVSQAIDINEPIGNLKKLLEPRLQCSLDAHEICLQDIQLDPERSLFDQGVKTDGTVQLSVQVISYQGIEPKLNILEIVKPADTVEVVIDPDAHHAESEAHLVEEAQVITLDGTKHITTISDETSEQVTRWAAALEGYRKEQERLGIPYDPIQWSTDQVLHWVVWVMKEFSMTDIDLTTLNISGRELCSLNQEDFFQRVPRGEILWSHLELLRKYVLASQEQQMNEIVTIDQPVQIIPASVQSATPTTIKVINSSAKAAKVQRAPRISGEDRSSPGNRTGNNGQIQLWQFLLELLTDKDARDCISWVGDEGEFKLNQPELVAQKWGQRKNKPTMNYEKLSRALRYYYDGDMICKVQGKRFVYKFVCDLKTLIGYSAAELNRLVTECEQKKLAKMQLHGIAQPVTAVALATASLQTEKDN
In short: as §1

ERG = molecular target: T4, ERG (Homo sapiens, UniProt P11308 1-479); settings: protein: recombinant; tags: N-terminal GST; dsDNA, one strand shown
T4 sequence: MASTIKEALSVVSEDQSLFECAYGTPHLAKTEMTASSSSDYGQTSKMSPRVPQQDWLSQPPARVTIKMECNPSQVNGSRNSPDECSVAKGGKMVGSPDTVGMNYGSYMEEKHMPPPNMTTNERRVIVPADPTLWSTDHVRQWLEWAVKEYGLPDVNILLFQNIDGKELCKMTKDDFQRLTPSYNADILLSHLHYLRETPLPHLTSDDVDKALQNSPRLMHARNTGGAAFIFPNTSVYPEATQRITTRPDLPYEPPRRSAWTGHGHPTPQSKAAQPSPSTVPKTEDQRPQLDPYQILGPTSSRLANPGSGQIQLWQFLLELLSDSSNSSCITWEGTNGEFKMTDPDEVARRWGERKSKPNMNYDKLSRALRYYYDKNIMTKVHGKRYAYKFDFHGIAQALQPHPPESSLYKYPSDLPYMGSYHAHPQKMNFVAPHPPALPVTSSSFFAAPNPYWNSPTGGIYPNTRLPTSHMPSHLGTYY
In short: as §1

ELF1 = ELF1 (Homo sapiens, UniProt P32519 1-619); settings: protein: recombinant; tags: N-terminal GST; dsDNA, one strand shown
In short: as §1

EHF = molecular target: T5, EHF (Homo sapiens, UniProt Q9NZC4 1-300); settings: protein: recombinant; tags: N-terminal GST; dsDNA, one strand shown
T5 sequence: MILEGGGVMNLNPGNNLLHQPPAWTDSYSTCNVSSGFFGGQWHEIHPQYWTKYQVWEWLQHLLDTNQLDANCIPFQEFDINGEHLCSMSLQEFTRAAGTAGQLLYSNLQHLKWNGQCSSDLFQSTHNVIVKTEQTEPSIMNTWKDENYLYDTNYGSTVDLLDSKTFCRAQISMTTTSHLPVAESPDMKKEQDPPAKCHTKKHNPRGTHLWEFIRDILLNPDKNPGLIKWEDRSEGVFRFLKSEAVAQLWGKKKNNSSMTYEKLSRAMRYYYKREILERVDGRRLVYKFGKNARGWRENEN
In short: as §1

SPI1 = SPI1 (Homo sapiens, UniProt P17947 1-270); settings: protein: recombinant; tags: N-terminal GST; dsDNA, one strand shown
In short: as §1

SPIB = SPIB (Homo sapiens, UniProt Q01892 1-262); settings: protein: recombinant; tags: N-terminal GST; dsDNA, one strand shown
In short: as §1

ELK3 = molecular target: T6, ELK3 (Homo sapiens, UniProt P41970 1-407); settings: protein: recombinant; tags: N-terminal GST; dsDNA, one strand shown
T6 sequence: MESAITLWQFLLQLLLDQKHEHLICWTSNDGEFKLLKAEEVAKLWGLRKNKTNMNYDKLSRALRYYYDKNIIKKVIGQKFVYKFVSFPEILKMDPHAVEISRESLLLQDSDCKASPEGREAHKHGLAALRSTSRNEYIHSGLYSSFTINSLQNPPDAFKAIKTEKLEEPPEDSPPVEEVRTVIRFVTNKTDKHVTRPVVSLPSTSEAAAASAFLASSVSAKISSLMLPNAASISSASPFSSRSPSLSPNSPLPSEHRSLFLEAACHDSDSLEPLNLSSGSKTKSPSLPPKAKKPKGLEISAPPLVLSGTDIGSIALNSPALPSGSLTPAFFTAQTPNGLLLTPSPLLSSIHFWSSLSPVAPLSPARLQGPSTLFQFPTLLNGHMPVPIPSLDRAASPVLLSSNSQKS
In short: as §1

FEV = molecular target: T7, FEV (Homo sapiens, UniProt Q99581 1-238); settings: protein: recombinant; tags: N-terminal GST; dsDNA, one strand shown
T7 sequence: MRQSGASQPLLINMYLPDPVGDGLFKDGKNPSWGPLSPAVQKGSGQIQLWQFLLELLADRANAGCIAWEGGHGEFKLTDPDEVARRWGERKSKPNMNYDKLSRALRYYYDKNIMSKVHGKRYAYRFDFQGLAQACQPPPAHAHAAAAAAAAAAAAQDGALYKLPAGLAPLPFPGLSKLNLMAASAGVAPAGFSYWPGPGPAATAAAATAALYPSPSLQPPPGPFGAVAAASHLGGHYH
In short: as §1

ETV5 = ETV5 (Homo sapiens, UniProt P41161 1-510); settings: protein: recombinant; tags: N-terminal GST; dsDNA, one strand shown
In short: as §1

HSF1 = HSF1 (Homo sapiens, UniProt Q00613 1-529); settings: protein: recombinant; tags: N-terminal GST; chain copies: 3; dsDNA, one strand shown
In short: as §1

SPIC = molecular target: T8, SPIC (Homo sapiens, UniProt Q8N5J4 1-248); settings: protein: recombinant; tags: N-terminal GST; dsDNA, one strand shown
T8 sequence: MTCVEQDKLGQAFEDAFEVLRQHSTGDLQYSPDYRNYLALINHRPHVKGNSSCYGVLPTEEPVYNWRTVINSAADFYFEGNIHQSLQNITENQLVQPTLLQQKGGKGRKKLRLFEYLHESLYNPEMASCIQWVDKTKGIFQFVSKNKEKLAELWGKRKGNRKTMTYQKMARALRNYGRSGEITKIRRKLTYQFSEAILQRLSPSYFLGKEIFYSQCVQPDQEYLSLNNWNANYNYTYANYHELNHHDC
In short: as §1

ELF4 = ELF4 (Homo sapiens, UniProt Q99607 1-663); settings: protein: recombinant; tags: N-terminal GST; dsDNA, one strand shown
In short: as §1

ELK4 = molecular target: T9, ELK4 (Homo sapiens, UniProt P28324-2 1-405); settings: protein: recombinant; tags: N-terminal GST; dsDNA, one strand shown
T9 sequence: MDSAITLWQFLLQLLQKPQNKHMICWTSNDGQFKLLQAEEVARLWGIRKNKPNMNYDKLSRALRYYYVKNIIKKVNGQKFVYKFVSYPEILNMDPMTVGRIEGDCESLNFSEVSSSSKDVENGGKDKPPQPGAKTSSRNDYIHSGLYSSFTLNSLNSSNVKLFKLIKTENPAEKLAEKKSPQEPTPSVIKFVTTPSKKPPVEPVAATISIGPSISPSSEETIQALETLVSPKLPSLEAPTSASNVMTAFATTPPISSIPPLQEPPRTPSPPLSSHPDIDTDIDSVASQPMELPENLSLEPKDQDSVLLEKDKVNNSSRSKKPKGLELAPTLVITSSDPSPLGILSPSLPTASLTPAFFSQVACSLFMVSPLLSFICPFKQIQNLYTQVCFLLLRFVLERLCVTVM
In short: as §1

ETV2 = molecular target: T10, ETV2 (Homo sapiens, UniProt O00321 1-342); settings: protein: recombinant; tags: N-terminal GST; dsDNA, one strand shown
T10 sequence: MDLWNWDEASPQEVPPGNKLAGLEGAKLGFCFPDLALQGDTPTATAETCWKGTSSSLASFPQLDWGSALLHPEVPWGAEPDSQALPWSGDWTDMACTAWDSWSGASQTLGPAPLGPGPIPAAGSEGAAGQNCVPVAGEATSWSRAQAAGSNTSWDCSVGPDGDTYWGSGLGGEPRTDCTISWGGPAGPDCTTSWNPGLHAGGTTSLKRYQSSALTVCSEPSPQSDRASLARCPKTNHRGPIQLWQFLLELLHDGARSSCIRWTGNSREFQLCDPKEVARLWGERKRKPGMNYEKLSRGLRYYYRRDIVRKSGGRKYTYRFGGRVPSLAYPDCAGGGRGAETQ
In short: as §1

ELF3 = molecular target: T11, ELF3 (Homo sapiens, UniProt P78545 1-371); settings: protein: recombinant; tags: N-terminal GST; dsDNA, one strand shown
T11 sequence: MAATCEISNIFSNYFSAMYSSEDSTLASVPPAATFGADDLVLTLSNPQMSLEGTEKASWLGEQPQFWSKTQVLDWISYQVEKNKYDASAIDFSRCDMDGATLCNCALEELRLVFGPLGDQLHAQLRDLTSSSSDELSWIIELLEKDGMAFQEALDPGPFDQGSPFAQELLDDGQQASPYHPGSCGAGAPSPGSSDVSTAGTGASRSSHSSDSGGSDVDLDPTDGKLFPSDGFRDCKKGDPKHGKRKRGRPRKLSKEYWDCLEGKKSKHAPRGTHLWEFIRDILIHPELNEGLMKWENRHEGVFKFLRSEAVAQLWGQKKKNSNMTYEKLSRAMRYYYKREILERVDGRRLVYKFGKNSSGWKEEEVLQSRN
In short: as §1

CRX = CRX (Homo sapiens, UniProt O43186 1-299); settings: protein: recombinant; tags: N-terminal GST; dsDNA, one strand shown
In short: as §1

ETV1 = ETV1 (Homo sapiens, UniProt P50549 1-477); settings: protein: recombinant; tags: N-terminal GST; dsDNA, one strand shown
In short: as §1

Chain of ELF1 (P32519 whole entry): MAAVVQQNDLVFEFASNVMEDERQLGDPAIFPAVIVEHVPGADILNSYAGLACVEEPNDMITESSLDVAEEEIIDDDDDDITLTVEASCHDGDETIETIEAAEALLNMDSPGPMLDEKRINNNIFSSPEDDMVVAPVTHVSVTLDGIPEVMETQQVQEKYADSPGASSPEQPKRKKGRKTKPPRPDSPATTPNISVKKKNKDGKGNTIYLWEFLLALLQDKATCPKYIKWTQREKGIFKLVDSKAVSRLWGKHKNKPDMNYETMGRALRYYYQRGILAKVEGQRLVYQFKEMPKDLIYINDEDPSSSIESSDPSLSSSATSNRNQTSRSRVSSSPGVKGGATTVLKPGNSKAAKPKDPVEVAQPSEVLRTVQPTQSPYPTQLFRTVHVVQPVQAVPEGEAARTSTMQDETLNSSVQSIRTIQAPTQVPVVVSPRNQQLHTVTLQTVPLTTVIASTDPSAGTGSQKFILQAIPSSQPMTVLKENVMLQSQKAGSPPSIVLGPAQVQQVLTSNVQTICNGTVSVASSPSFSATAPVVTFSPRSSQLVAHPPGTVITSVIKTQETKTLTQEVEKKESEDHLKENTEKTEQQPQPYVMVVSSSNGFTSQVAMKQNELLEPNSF
Chain of SPIB (Q01892 whole entry): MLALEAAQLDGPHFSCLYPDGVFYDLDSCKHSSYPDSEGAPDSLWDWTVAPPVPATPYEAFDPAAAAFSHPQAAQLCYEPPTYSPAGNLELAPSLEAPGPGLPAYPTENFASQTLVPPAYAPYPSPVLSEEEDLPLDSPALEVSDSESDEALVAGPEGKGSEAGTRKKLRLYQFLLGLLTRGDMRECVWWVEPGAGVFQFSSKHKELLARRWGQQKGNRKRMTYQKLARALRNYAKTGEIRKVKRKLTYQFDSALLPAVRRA
Chain of ETV5 (P41161 whole entry): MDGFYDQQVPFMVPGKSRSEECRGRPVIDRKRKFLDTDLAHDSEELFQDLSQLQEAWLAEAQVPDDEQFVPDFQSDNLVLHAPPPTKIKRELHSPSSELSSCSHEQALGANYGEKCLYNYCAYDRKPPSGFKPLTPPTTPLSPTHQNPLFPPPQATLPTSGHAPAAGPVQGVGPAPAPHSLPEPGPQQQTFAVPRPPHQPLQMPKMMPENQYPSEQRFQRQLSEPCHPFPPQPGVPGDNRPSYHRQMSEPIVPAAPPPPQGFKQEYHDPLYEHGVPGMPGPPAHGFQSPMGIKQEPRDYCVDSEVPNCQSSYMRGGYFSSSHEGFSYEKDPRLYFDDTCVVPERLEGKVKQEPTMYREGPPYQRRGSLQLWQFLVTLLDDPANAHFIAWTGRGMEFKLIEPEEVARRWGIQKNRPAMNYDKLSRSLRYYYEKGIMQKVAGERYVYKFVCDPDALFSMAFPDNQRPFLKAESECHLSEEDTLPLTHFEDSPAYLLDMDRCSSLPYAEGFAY
Chain of ETV1 (P50549 whole entry): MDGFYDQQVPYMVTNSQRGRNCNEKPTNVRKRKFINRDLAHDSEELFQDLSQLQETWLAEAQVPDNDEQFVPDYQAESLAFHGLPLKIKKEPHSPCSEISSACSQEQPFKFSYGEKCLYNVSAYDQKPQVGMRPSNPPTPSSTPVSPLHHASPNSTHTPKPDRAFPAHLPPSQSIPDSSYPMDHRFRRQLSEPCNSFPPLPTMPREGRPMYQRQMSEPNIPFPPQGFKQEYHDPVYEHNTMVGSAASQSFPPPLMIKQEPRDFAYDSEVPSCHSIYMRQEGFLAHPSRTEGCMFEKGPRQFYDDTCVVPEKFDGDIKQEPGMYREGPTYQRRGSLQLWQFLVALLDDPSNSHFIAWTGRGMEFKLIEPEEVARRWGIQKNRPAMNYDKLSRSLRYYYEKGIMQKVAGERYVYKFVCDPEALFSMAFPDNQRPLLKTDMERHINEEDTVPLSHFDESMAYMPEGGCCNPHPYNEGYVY
Chain of ELF4 (Q99607 whole entry): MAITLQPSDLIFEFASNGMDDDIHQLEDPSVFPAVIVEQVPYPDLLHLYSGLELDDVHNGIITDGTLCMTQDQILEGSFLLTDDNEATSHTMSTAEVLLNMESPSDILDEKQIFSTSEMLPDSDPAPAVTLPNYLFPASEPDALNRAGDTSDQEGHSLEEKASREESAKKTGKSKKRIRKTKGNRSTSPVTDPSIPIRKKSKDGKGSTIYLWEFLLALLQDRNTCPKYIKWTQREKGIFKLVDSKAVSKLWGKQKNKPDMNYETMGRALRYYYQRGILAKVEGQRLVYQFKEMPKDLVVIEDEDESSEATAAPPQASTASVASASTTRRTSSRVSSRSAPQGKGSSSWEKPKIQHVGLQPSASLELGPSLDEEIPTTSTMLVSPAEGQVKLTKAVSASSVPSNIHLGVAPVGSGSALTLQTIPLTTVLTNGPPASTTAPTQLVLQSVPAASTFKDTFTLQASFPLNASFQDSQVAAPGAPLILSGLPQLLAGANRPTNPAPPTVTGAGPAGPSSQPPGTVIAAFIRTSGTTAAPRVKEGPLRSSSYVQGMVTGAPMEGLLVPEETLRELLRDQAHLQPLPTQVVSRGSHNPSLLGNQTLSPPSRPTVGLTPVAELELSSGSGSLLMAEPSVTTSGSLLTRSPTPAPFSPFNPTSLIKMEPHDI
Chain of CRX (O43186 whole entry): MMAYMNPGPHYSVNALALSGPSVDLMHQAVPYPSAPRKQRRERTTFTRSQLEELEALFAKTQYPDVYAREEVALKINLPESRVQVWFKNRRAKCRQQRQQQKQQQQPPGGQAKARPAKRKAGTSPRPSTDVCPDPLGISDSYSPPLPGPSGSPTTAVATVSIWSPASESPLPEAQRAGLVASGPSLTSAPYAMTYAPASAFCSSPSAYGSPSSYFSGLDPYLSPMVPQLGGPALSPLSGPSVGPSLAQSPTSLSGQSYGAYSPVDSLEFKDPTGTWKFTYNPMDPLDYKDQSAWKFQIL
Chain of HSF1 (Q00613 whole entry): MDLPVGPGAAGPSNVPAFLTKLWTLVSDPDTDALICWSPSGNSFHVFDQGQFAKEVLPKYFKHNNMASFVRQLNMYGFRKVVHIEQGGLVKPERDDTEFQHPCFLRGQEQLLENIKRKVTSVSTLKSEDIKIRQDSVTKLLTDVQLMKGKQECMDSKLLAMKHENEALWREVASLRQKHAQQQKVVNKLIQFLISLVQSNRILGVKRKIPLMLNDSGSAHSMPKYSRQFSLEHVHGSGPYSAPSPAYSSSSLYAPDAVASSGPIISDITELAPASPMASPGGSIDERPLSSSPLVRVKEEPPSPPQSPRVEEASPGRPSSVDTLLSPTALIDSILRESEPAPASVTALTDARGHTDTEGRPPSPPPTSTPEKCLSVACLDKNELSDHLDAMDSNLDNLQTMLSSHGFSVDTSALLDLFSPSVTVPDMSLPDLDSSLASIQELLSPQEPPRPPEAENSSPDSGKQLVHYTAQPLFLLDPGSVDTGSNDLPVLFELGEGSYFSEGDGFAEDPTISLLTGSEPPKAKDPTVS

With ATCTCT the binding signal (FLI1) was 1.29 fold enrichment (6-mer frequency, TF over GST control), the binding signal (ELK1) was 1.24 fold enrichment (6-mer frequency, TF over GST control) and the binding signal (GABPA) was 1.33 fold enrichment (6-mer frequency, TF over GST control). The binding signal (ERG) was 1.17 fold enrichment (6-mer frequency, TF over GST control), the binding signal (ELF1) was 1.29 fold enrichment (6-mer frequency, TF over GST control) and the binding signal (EHF) was 1.49 fold enrichment (6-mer frequency, TF over GST control). For the same sequence, the binding signal (SPI1) was 1.27 fold enrichment (6-mer frequency, TF over GST control), the binding signal (SPIB) was 1.36 fold enrichment (6-mer frequency, TF over GST control) and the binding signal (ELK3) was 1.3 fold enrichment (6-mer frequency, TF over GST control). For the same sequence, the binding signal (FEV) was 1.29 fold enrichment (6-mer frequency, TF over GST control), the binding signal (ETV5) was 1.29 fold enrichment (6-mer frequency, TF over GST control) and the binding signal (HSF1) was 1.63 fold enrichment (6-mer frequency, TF over GST control). For the same sequence, the binding signal (SPIC) was 1.45 fold enrichment (6-mer frequency, TF over GST control), the binding signal (ELF4) was 1.26 fold enrichment (6-mer frequency, TF over GST control) and the binding signal (ELK4) was 1.44 fold enrichment (6-mer frequency, TF over GST control). For the same sequence, the binding signal (ETV2) was 1.33 fold enrichment (6-mer frequency, TF over GST control), the binding signal (ELF3) was 1.26 fold enrichment (6-mer frequency, TF over GST control) and the binding signal (CRX) was 1.85 fold enrichment (6-mer frequency, TF over GST control). For the same sequence, the binding signal (ETV1) was 1.23 fold enrichment (6-mer frequency, TF over GST control).
